What was measured:
Format in all cases: functional
[1] = target: Solute carrier family 2, facilitated glucose transporter member 1 (Homo sapiens) (UniProt P11166); test: ST_JUDE_LEISH: Cytotoxicity at 2uM final concentration against transgenic Leishmania Mexicana promastigotes LmGLUT1 that are glucose transport deficient and complemented with the human glucose transporter GLUT1. Activity is measured by DNA content using SYBR green in vitro
[2] = target: Hexose transporter 1 (Plasmodium falciparum) (UniProt O97467); test: ST_JUDE_LEISH: Cytotoxicity at 2uM final concentration against transgenic Leishmania Mexicana promastigotes LmPfHT that are glucose transport deficient and complemented with the Plasmodium falciparum hexose transporter. Activity is measured by DNA content using SYBR green in vitro
[3] = target: Glucose transporter (Leishmania mexicana) (UniProt O61059); test: ST_JUDE_LEISH: Cytotoxicity at 2uM final concentration against transgenic Leishmania Mexicana promastigotes LmGT2 that are glucose transport deficient and complemented with the L. Mexicana glucose transporter 2. Activity is measured by DNA content using SYBR green in vitro

Sequence of Solute carrier family 2, facilitated glucose transporter member 1 (Homo sapiens) (P11166 whole entry): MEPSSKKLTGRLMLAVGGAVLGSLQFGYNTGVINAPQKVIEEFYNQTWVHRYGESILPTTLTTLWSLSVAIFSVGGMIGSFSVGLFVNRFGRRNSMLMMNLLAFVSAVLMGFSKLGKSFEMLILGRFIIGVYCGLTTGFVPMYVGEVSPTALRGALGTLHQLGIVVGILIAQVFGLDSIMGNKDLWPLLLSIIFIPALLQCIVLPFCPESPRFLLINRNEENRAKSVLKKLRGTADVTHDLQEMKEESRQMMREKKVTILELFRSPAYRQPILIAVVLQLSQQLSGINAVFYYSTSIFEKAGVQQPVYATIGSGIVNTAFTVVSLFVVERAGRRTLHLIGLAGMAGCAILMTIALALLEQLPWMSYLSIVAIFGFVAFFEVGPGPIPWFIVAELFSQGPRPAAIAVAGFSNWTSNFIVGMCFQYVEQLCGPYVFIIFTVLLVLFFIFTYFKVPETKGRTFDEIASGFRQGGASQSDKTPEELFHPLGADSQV

Row | Compound | inhibition [1] | inhibition [2] | inhibition [3]
1 | COc1ccc2nccc([C@@H](O)CN3CCC(NC(=O)c4nc(Cl)c(Cl)c(N)c4Cl)CC3)c2c1 | -0.09% | -0.22% | 1.55%
2 | COc1ccc(-n2ccnc2SCC(=O)Nc2cc(C)ccc2C)c(OC)c1 | 0.44% | 0.63% | 0.53%
3 | COc1cc(C(=O)N2N=C(c3c(-c4ccccc4)c4cc(Br)ccc4[nH]c3=O)CC2c2cccc([N+](=O)[O-])c2)cc(OC)c1OC (stereo unspecified) | 3.48% | 3.48% | 3.79%
4 | CCCCOc1c(CCC)cc(Cc2cnc(N)nc2N)cc1CCC | 7.57% | 3.82% | -0.35%
5 | CCOC(=O)c1nc(-c2ccc(-c3ccccc3)cc2)[nH]c1N | 3.98% | 2.89% | 2.52%
6 | COc1ccc2nccc([C@@H](O)CN3CCC(NCc4cc5ccccc5[nH]4)CC3)c2c1 | 17% | 23.5% | 4.85%
7 | COc1ccc(Nc2nc(=Nc3ccccc3)nc(NN=Cc3cc(Cl)ccc3O)[nH]2)cc1 | 1.37% | 2.04% | 1.08%
8 | CC1CN(c2ccc(NC(=O)c3ccc(F)cc3)cc2)CCN1Cc1cccc(F)c1 (stereo unspecified) | 3.88% | 2.84% | 4.01%
9 | COc1ccc(CCNCCCCNCCc2ccc(OC)c3ccccc23)c2ccccc12 | 64.4% | 55.5% | 102%
10 | COc1ccc(C2C(C(=O)Nc3cc(OC)c(OC)c(OC)c3)c3cc(OC)c(OC)cc3C(=O)N2C)cc1 (stereo unspecified) | 1.9% | 1.7% | 2.37%
11 | CC(C)Cn1c(Sc2ccc(C#N)c([N+](=O)[O-])c2)nnc1-c1cccc(Cl)c1 | 12.7% | 12.4% | 9.62%
12 | CCOC(=O)C1CCN(CCCNC(=O)/C(=C/C=C/c2cc3cc(Cl)c(Cl)cc3[nH]2)OC)CC1 | -1.12% | 4.1% | 0.42%
13 | Cc1ccoc1C(=O)Nc1ccc(-c2cccc(-c3nc4cccc(C)c4[nH]3)c2)cc1 | 2.21% | 2.54% | 1.34%
14 | Cc1cc(NC(=O)c2sc3ccccc3c2O)no1 | 2.41% | 1.84% | 0.64%
15 | N=c1c2nc(-c3c(F)cccc3Cl)[nH]c(=O)c2[nH]c(=O)n1-c1ccccc1 | 2.91% | 11.5% | 3.34%
16 | COc1ccc(-c2cc3nc4c(c(NCCCn5ccnc5)n3n2)CCCC4)cc1 | 1.31% | 1.92% | 2.25%

Row | Compound | inhibition [1] | inhibition [2] | inhibition [3]
17 | Cc1onc(-c2ccccc2)c1-c1nc(NC2CCCC(C)C2)no1 (stereo unspecified) | 2.36% | -1.49% | 3.54%
18 | COc1cc(-c2nc(-c3ccncc3)c(-c3ccc4c(c3)CCC4=NO)[nH]2)ccc1OCCN1CCN(C)CC1 | 6.6% | 6.49% | 5.31%
19 | COC(=O)c1ccc(CN2CCC(N(Cc3cccc(Oc4ccccc4)c3)S(=O)(=O)c3ccc(NC(C)=O)cc3)CC2)cc1 | 0.23% | 0.78% | 0.32%
20 | C[C@@H]1CC[C@H](NC(=O)[C@H](CC2CCCC2)NC(=O)N2CCNCC2)C(=O)CN1S(=O)(=O)c1ccccn1 | 1.44% | 0.17% | -0.32%
21 | COc1ccc(NC(=O)N2CCCN(CCCCCNC(=O)/C=C/c3ccc(Cl)cc3)CC2)cc1Cl | 2.15% | 2.96% | 0.93%
22 | CCN(CC)CCN(Cc1ccc(-c2ccc(C(F)(F)F)cc2)cc1)C(=O)Cn1c(/C=C/c2ccco2)nc(=O)c2ccccc21 | -0.7% | -0.97% | -1.26%
23 | COc1cccc(CNC(=O)[C@H]2CNCCN2C(=O)CCCc2ccccc2)c1 | 3.03% | -0.14% | 5.01%
24 | Oc1ccc(CCNc2nc(NCCCOc3ccccc3-c3cccnc3)nc(N3CCNCC3)n2)cc1 | 5.04% | 7.86% | 5.99%
25 | COc1ccc(-c2csc(NC(=O)CCC(=O)O)n2)cc1OC | 0.77% | 1.36% | 3.83%
26 | COc1ccc(Oc2cnc(N)nc2N)c(C(C)C)c1 | 4.31% | 5.88% | 2.01%
27 | COc1ccc(-c2cc(C(=O)Nc3ccc4[nH]c(-c5ccccc5)nc4c3)[nH]n2)cc1 | 13.1% | 12% | 14.1%
28 | COc1cc(C(F)(F)F)nc2c(CNCCCNc3cc(=O)c4ccccc4[nH]3)scc12 | 0.84% | 0.13% | 0.55%
29 | CCc1cn2c3c(cc(C(=O)N[C@@H](Cc4cccc(Cl)c4)[C@H](O)CNC4CCCCC4)cc13)N(C)S(=O)(=O)CC2 | -0.29% | 1.09% | -0.36%
30 | CC[C@H](C)CNC(=O)c1cccc(-c2cccc(CN3CCC(N4CCCC4)CC3)c2)n1 | -2.59% | -0.05% | -0.2%
31 | COc1ccc2nc(Nc3nc(-c4ccccn4)cs3)sc2c1 | 11.7% | 16% | 5.62%
32 | Cc1cc(N)ncc1-c1ccc(NC(=O)Nc2cc(C(F)(F)F)ccc2F)cc1 | 2.41% | 2.25% | 1.43%

— ChEMBL document CHEMBL3433997, “St. Jude Leishmania screening dataset” (2016)
